From PubChem BioAssay AID602244 (Sanford-Burnham Center for Chemical Genomics, 2012)
Screen size: about 360,000 compounds; about 1,300 (0.36%) were called active. Rule as the data show it: active = inhibition above about 34% (passing the limit was not always enough); inactive = the rest. The list comes from a sample in which actives are over-represented; it also holds similar structures and randomly drawn compounds.

These compounds were tested against C-X-C chemokine receptor type 6 (Homo sapiens) (UniProt O00574) (assay: blockade of CXCL16-induced CXCR6 beta-arrestin recruitment – cell-based, luminescence, CHO-K1 PathHunter, 1536-well, primary screen (AID 602244;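 also: antagonist mode with CXCL16 agonist at 10 nM final; 0% = 10 nM CXCL16 with DMSO and 100% = unstimulated wells without agonist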)). Details: at 20 µM, stronger effect = higher value.
Sequence of C-X-C chemokine receptor type 6 (Homo sapiens) (O00574 whole entry, looked up): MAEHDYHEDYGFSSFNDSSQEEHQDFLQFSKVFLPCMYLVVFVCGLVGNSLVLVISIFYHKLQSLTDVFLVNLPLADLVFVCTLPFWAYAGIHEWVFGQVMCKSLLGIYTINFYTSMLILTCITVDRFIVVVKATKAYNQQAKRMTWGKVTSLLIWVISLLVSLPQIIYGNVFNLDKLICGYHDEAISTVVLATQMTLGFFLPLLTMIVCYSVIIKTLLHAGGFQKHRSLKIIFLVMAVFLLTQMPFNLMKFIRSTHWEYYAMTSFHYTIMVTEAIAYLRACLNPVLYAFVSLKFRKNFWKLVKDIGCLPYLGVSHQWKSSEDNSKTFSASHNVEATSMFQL

| SMILES | inhibition |
| --- | --- |
| O=C(O)c1ccc(NN=CC2=C(N3CCOCC3)/C(=C/c3ccccc3)CC2)cc1 | -2.9% (inactive) |
| COc1ccc(S(=O)(=O)N(C)CC(=O)N2CCCC2)cc1Cl | -1.8% (inactive) |
| O=[N+]([O-])/C=C/c1ccc2c(ccn2Cc2ccccc2)c1 | 73.1% (active) |
| CC(C)N1C(=O)C2C(C(=O)NC3CCCCC3)C3C=CC2(O3)C1C(=O)NC1CCCC1 (centres undefined) | -4.9% (inactive) |
| O=C(Nc1ccccc1C(=O)N1CCCCCC1)c1ccccc1Cl | 10.2% (inactive) |
| CC(C)N=C1CCCC1C(=S)SSC(=S)C1CCCC1=NC(C)C (centres undefined) | 78.9% (active) |
| CCN(CC)C(=O)CC1(c2ccccc2OC)CCOC(C(C)C)C1 (centres undefined) | 6.3% (inactive) |
| CCCC1CCC(=NNC(=S)NCCc2ccccc2)CC1 (centres undefined) | 40% (active) |
| CN(O)C(=S)c1ccccc1 | 73.3% (active) |
| COc1ccc(C2/C=C\CN(S(=O)(=O)c3cccs3)CC(=O)N2Cc2ccc(F)cc2)cc1 (centres undefined) | 10.5% (inactive) |
| COc1cccc(NCCC(=O)c2cccc([N+](=O)[O-])c2)c1 | 2.4% (inactive) |
| CC1CCN(CCCNC(=O)CN2C(=O)CSc3ccc(S(=O)(=O)N4CCCCC4)cc32)CC1 | 2% (inactive) |
| CCN(CC)Cc1csc2ccc(Br)cc12 | 5.6% (inactive) |
| Cc1ccc(/C=N/NC(=O)CSc2nc3ccccc3o2)cc1 | -6.5% (inactive) |
| O=C(Nc1ccccc1Cl)/C(Cl)=C(\Cl)S(=O)c1ccccc1 (centres undefined) | 93.1% (active) |
| O=C(Cc1ccccc1)N1CCN(S(=O)(=O)c2ccc([N+](=O)[O-])cc2)CC1 | -15.5% (inactive) |
| CCCNC(=O)c1cnc(-c2ccccc2)nc1-c1ccccc1 | 12% (inactive) |
| COCCN(C(=S)Nc1cccc(Cl)c1C)C(C)c1ccco1 (centres undefined) | 3.3% (inactive) |
| OCCC1CN(Cc2cccc(OC3CCCC3)c2)CCN1Cc1ccsc1 (centres undefined) | 4.2% (inactive) |
| Cc1ccc2c(c1)N(CC(=O)NCCc1ccc(Cl)cc1)C(=O)c1cccnc1O2 | -3.1% (inactive) |
| CC(CC(=O)Nc1ccc(F)cc1F)S(=O)(=O)c1ccc2c(c1)NC(=O)CO2 (centres undefined) | 6.2% (inactive) |
| S=c1[nH]ccn1-c1ccc(Cl)cc1 | -3.9% (inactive) |
| COC(=O)c1ccccc1N=NNc1ccc([N+](=O)[O-])cc1 | -5.2% (inactive) |

| SMILES | inhibition |
| --- | --- |
| COC(=O)c1cc(OC)c(OC)cc1NC(=O)C1CCCO1 (centres undefined) | 0.8% (inactive) |
| COC(=O)CN1C(=O)[C@H]2[C@@H](/C=C/c3ccccc3)N3C(=O)CN(Cc4ccccc4)C(=O)[C@@]3(Cc3ccccc3)[C@H]2C1=O | -9.8% (inactive) |
| Nc1ccccc1SC(C[N+](=O)[O-])c1ccccc1 (centres undefined) | 43.8% (active) |
| CCc1cc2c(=O)n(-c3ccccc3)c(SCC(=O)O)nc2s1 | -2% (inactive) |
| COc1ccc2c(c1)c(=Cc1ccc(N(C)C)cc1)c1cc(-c3ccccc3)[n+](C)n12 | 39.6% (active) |
| CC1CCN(S(=O)(=O)c2ccc3c(ccn3CC(=O)O)c2)CC1 | 7.6% (inactive) |
| Cc1cc(C(=O)OCC(=O)Nc2ccccc2Cl)c(C)o1 | -6.7% (inactive) |
| CCN(CC)CCCNC(=O)CCn1nc(-c2ccc(Cl)cc2)ccc1=O | 2.5% (inactive) |
| N#Cc1c(NC(=O)c2ccc(N3CCOCC3)c([N+](=O)[O-])c2)sc2c1CCCC2 | 15.6% (inactive) |
| CSCCC(NC(=O)COc1ccccc1)C(=O)OCC(=O)c1cc2ccccc2o1 (centres undefined) | 37.7% (active) |
| COc1ccc(CN2CCNC(=O)C2CC(=O)NCc2cn[nH]c2-c2ccccc2)c(F)c1 (centres undefined) | -0.4% (inactive) |
| O=C(NCCCc1ccccc1)c1cc(COc2c(F)cccc2F)on1 | 7.9% (inactive) |
| O=C1NCC(c2ccccc2)(c2ccccc2)C(=O)N1 | 3.6% (inactive) |
| CC(C)Cc1cc(C(=O)NCCc2ccccc2)no1 | 1.7% (inactive) |
| O=C(NCc1ccccc1)C1=C[C@@H](C2CCCCC2)C[C@@H](OCc2ccc(CO)cc2)O1 | 6.4% (inactive) |
| CCCCCOC(=O)c1ccc(N2C(=O)C3C4C=CC(C4)C3C2=O)cc1 (centres undefined) | 4.9% (inactive) |
| Cc1cc(C(=O)NCCCc2ccccc2)no1 | 48.5% (active) |
| CCCCc1ccc(S(=O)(=O)NC(=O)C2(C)CCN2C(=O)c2ccccc2)cc1 (centres undefined) | 7.2% (inactive) |
| COc1cc(NC(=O)C2CCN(c3cnccn3)CC2)cc(OC)c1 | -10.3% (inactive) |
| CC(=O)N1c2ccc(S(=O)(=O)N3CCCC(C(=O)Nc4cccc(F)c4)C3)cc2CC1C (centres undefined) | -11.7% (inactive) |
| Cc1ccc(-n2[nH]c(C)c(/C=N/N3C(=O)c4cccc5cccc(c45)C3=O)c2=O)cc1 | 48.5% (active) |
| C/C(=N\NS(=O)(=O)c1ccc(Cl)cc1)c1ccc(NC(=O)c2ccco2)cc1 | 0.1% (inactive) |
| O=C1CCCN1C(=O)COc1ccc([N+](=O)[O-])cc1 | -0.7% (inactive) |

| SMILES | inhibition |
| --- | --- |
| CCCNC(=O)c1cc(C2CCCN(C(=O)c3ccc4c(c3)CCO4)C2)on1 (centres undefined) | -0.8% (inactive) |
| S=C(NCCC1=CCCCC1)Nc1ccccc1 | -7% (inactive) |
| CC1CCC(C(C)C)C(=O)/C1=C\c1ccc(NC(=O)CCC(=O)O)cc1 (centres undefined) | 1% (inactive) |
| CCCCCCCCCCOC(=O)Cn1c(COc2cccc(OC)c2)[n+](C)c2ccccc21 | 47.7% (active) |
| CCc1noc(C)c1C(=O)N1CCCSC1=Nc1ccccc1OC | -1.3% (inactive) |
| O=C(CNC(=O)c1cccnc1)N/N=C/c1cc(Br)c(O)c(Br)c1 | 1.1% (inactive) |
| O=C(NNC(=S)NCCCN1CCOCC1)c1ccncc1 | 3.2% (inactive) |
| CCOc1ccc(CN2CCC(n3nccc3NC(=O)C3CC3)CC2)cc1CO | 3.8% (inactive) |
| CCc1ccccc1N(CC(=O)N1CCN(c2ccccc2F)CC1)S(C)(=O)=O | 1.2% (inactive) |
| COCCCNC(=S)NNC(=O)C(O)(c1ccccc1)c1ccccc1 | 14.6% (inactive) |
| Cc1ccc(C(=O)CNc2ccc(F)cc2)cc1 | 46.4% (active) |
| CCCCOc1ccc(C(=O)NCC(=O)OCC(=O)c2c(N)n(C)c(=O)n(C)c2=O)cc1 | 2.3% (inactive) |
| O=C(CSc1cccc2cccnc12)N/N=C/c1cccnc1 | 48.3% (active) |
| COc1cccc(CNC(=O)C2CCN(S(=O)(=O)c3cccc4cccnc34)CC2)c1 | -1.1% (inactive) |
| CCOn1c(=O)c(=O)n(O)c2ccccc21 | 3.7% (inactive) |
| COC(=O)c1ccc(S(=O)(=O)N2CCC(c3nc4ccccc4o3)CC2)cc1 | 1.2% (inactive) |
| COc1ccc(CNC(=O)[C@@H]2CC=C[C@@H]3CCN(C4CC4)C(=O)[C@@H]32)cc1 | -0.1% (inactive) |
| Cc1cccc(N2C(=O)CC(SC(N)=Nc3ccccc3)C2=O)c1 (centres undefined) | 2.2% (inactive) |
| CC(C)OC(=O)CN1C(=O)C(=O)c2ccccc21 | 68% (active) |
| Cc1ccc(C(=O)NC2CCN(C(=O)Nc3ccc(F)cc3)CC2)cc1 | -6% (inactive) |
| COCCC(=O)N1CCC(Oc2ccc(C(=O)NCc3ccon3)cc2)CC1 | 6.3% (inactive) |
| O=C(OC1CCCCC1=O)c1cccc(S(=O)(=O)NCc2ccccc2)c1 (centres undefined) | 7.3% (inactive) |
| O=C(COc1cccc2c1CCNC2=O)NC1CCCCC1 | -2.3% (inactive) |

| SMILES | inhibition |
| --- | --- |
| Cc1ccc(S(=O)(=O)N2CC[C@H]3[C@@H](C2)C(=O)C[C@@H](c2ccccc2)N3S(=O)(=O)c2ccc(C)cc2)cc1 | -1.4% (inactive) |
| Oc1ccc2ccccc2c1N=Nc1nccs1 | 65.1% (active) |
| NC(=O)c1ccc(N2CCCC2)nc1 | 1% (inactive) |
| CCC(=O)Nc1c(S(=O)(=O)c2ccccc2)c2nc3ccccc3nc2n1Cc1ccccc1 | -4.6% (inactive) |
| O=S(=O)(NCc1ccccc1Br)c1ccccc1Br | 4.3% (inactive) |
| CC1CN(CC(=O)NC(C)c2ccccc2)CC(C)O1 (centres undefined) | 4.8% (inactive) |
| CC(NC(=O)Nc1cccc([N+](=O)[O-])c1)c1ccc2c(c1)OCO2 (centres undefined) | 7.9% (inactive) |
| CS(=O)(=O)c1ccc(Cl)c(NC(=O)COC(=O)c2cccc(S(=O)(=O)N3CCCC3)c2)c1 | 8.6% (inactive) |
| CCc1nn(-c2cc(Oc3cccc4ccccc34)nc(-c3ccccc3)n2)c(N)c1C#N | 0.4% (inactive) |
| CC(C)CCNC(=O)c1cccnc1Sc1ccccc1 | -0.4% (inactive) |
| CCCCNC(=S)N/N=C1\CCCCc2ccccc21 | 37.6% (active) |
| CC(C)c1nc2sc3c(c2c(=O)n1N)CC(C)(C)OC3 | 2.4% (inactive) |
| O=C(C1CC(=O)N(C2CCCC2)C1)N1CCN(c2cccc(C(F)(F)F)c2)CC1 (centres undefined) | -1.4% (inactive) |
| CC(=O)N/C(=C\c1ccc(F)cc1)C(=O)NC(Cc1ccccc1)C(=O)O (centres undefined) | 1.6% (inactive) |
| c1ccc(-n2cccc2)c(N2CCCCC2)c1 | -7.4% (inactive) |
| Cc1cc(C)c(C)c(S(=O)(=O)N[C@@H](C)C(=O)OC(C)C(=O)NC(N)=O)c1C (some centres undefined) | 7% (inactive) |
| O=C(NC1=CC(=O)c2ccccc2C1=O)c1ccccc1 | 71.6% (active) |
| Cc1nn(C(C)CC(=O)O)c(C)c1C (centres undefined) | 3.3% (inactive) |
| O=C(CCS(=O)(=O)c1ccccc1)Nc1nc2c(s1)CCCC2 | -0.7% (inactive) |
| COc1ccc(-c2csc(Cc3nc(O)cs3)n2)cc1 | 66.9% (active) |
